Screening results from PubChem BioAssay.
D2 PAM-1: potentiates the human D2 dopamine receptor allosterically. P14416. DiscoveRx D2 beta-arrestin cells, luminescence, 90 min; 100% = 57 uM dopamine signal. potentiation, % (no concentration beside the values). actives 0.23% (n = 360,000); in the data active = potentiation above about 50%
Target sequence (P14416 whole entry, looked up): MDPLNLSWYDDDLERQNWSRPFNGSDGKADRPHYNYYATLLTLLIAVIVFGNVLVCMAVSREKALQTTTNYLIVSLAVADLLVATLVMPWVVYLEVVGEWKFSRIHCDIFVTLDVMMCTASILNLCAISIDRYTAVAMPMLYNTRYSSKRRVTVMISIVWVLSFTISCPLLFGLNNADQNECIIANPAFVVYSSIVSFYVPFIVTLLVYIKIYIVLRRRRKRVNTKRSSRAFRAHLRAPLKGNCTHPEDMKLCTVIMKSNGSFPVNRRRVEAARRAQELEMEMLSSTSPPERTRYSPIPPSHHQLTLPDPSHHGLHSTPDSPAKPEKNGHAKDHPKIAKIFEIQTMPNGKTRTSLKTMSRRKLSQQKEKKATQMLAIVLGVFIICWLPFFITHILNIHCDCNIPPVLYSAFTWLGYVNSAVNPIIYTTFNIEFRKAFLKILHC
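D2 cells co-treated with compound plus 50 nM dopamine (EC20) for 90 min at 37 deg C to detect potentiation. Beta-arrestin recruitment was read as enzyme-fragment luminescence after 1 h at ambient temperature. Full response was set by 57 uM dopamine.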
D2 PAM-2: D2 dopamine receptor (human) potentiation; AID 485347; potentiation, % at 10 µM; P14416; HEK293 T-REx D2, calcium flux, EC20 dopamine potentiation; actives 0.34% (n = 340,000);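 active = potentiation over 3 SD above the plate norm, cut at about 30% in these data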
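Primary screen. Calcium kinetics in induced HEK293 T-REx D2 cells: compound pre-addition 180 s, EC20 dopamine, 180 s more.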
D2 antagonist: antagonizes the human D2 dopamine receptor; P14416; HEK293 TREx D2 cells, calcium flux, dopamine EC80; inhibition, % at 10 µM; actives 2% (n = 340,000); AID 485344; in the data active = inhibition above about 30%; inactive = below that, where a call was filed
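Tetracycline-induced HEK293 TREx cells expressing D2 receptor forced-coupled to calcium signalling, loaded with no-wash calcium dye. Compounds added and calcium flux read 180 s, then dopamine added at EC80 and read a further 180 s.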
D2 ag-1: activates the human D2 dopamine receptor; P14416; HEK293 T-REx D2 cells, calcium flux agonist mode; activation, % at 2 µM; actives 0.53% (n = 340,000); AID 485358;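 active = activation over 3 SD above normal in the single-dose calcium agonist read, cut at about 30% in these data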
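Agonism scored from kinetic calcium signal (1 read/sec, 180 s) following compound pin transfer, after a 10 s baseline. Cells: HEK293 Trex line expressing inducible D2 receptor coupled to calcium, dye-loaded after overnight culture at 30 C.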
D2 ag-2: human D2 receptor agonism in beta-arrestin assay | P14416 | DiscoveRx PathHunter D2 beta-arrestin, luminescence, 90 min; 100% = 57 uM dopamine signal | activation, % (no concentration beside the values) | actives 0.084% (n = 360,000); in the data active = activation above about 40%
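DiscoveRx PathHunter D2 beta-arrestin cells (2,100/well) attached overnight, then compound-stimulated 90 min at 37 C in HBSS/10 mM HEPES/0.1% Tween-20 buffer; beta-galactosidase complementation read by luminescence after 1 h at ambient temperature. Dopamine 57 uM final (EC100) as control.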
A number is an active result; - = inactive; ? = inconclusive; . = no result shown. Most compounds without a hit are left out; they make up all but 2.4% or so of the library.

SMILES	D2 PAM-1	D2 PAM-2	D2 antagonist	D2 ag-1	D2 ag-2
Oc1ccc(NC(=S)Nc2ccc(O)cc2)cc1	-	31	-	-	-
COc1ccc(CNC(=O)CCC(=O)N2CCN(C(C)=O)CC2)cc1	-	-	-	-	-
O=C(NC1CCCCC1)c1ccc2c(c1)OCCO2	-	-	-	-	-
Oc1ccc(Nc2ccc3ccccc3c2)cc1	66	.	.	.	-
Cc1ccc2ccc3cc(C(=O)Nc4ccc(C)c(F)c4)nc3c2[nH]1	.	-	.	.	.
Cc1c[nH]c2cccc(OCC(CNC(C)(C)C)OC(=O)c3ccccc3)c12 (stereo unspecified)	-	-	70.0	-	-
CCc1ccc(NC(=O)CN2C(C(=O)OC)=C(c3ccccc3)c3ccccc3S2(=O)=O)cc1	.	-	.	-	.
S=C(NCc1ccc2c(c1)OCO2)NC1CCN(Cc2ccccc2)CC1	-	-	103	-	-
CCN(CC)C(=O)c1sc2c(c1C)c(=O)n(-c1ccc(C)c(C)c1)c(=O)n2CC(=O)Nc1ccc(OC)cc1OC	.	-	.	-	.
Fc1ccc(NC(=S)N/N=C/c2cccc(Br)c2)c(F)c1	-	48	-	-	-
CCOC(=O)c1cnc(N2CCN(c3ccc(C)cc3C)CC2)c2ccccc12	.	-	.	-	.
O=C(NCC(c1ccc(Cl)cc1)N1CCCCC1)c1ccccc1 (stereo unspecified)	.	-	.	-	.
CC12CCC(C(=O)N(CSC(=S)N/N=C\c3ccccc3Cl)C1=O)C2(C)C (stereo unspecified)	-	-	-	-	-
CCOc1cc2[nH]c(=O)n(CCC(=O)NCCc3ccc(OC)c(OC)c3)c(=O)c2cc1OCC	-	35	-	-	-
O=C(NCCNC(=O)c1ccc(-c2ccc(Cl)c(Cl)c2)o1)c1cnccn1	-	102.0	-	-	-
O=C(OCC(=O)N1CCCCC1)c1c[nH]c2ccccc12	-	68	-	-	-
CCOC(=O)C1=C[C@@H](c2ccccc2)N(S(=O)(=O)c2ccc(C)cc2)[C@H]1c1ccc(OC)cc1	-	.	.	.	-
COc1ccc(C(=O)/C=C2\Sc3ccccc3N2C)cc1	-	-	41	-	-
CCCCN1CCC(COC(=O)c2cc(Cl)c(N)c3c2OCCO3)CC1	-	-	64.1	-	-
O=C(CC1SC(N2CCCCC2)=NC1=O)Nc1cccc(C(F)(F)F)c1 (stereo unspecified)	-	-	78.8	-	-
CN(C1CCCC1)C1CCN(C(=O)CNC(=O)/C=C/c2ccc(F)cc2)CC1	-	-	85	-	-
COCc1c(Br)c(C)nc2sc3c(=O)n(-c4cccc(Br)c4)nnc3c12	.	-	.	-	.
COc1ccc(C(=O)Nc2ccc3nc(SCC(=O)N(C)c4ccccc4)sc3c2)cc1	.	-	.	.	.
COc1cccc(NC(=O)Cn2nc(C)c3c(C)n(-c4ccccc4)nc3c2=O)c1	.	-	.	-	.
O=C(CNC(=O)c1cccc(-n2cnnn2)c1)Nc1ccc(F)c(F)c1	-	-	38	-	-
SMILES	D2 PAM-1	D2 PAM-2	D2 antagonist	D2 ag-1	D2 ag-2
CC(C)CCCN1CCN=C1Nc1ccccc1	-	-	39.0	-	-
CCc1c(C)sc(NC(=S)N2CC(C)OC(C)C2)c1C(=O)OC (stereo unspecified)	68	-	-	-	-
CC(=O)Oc1c(Br)cc(N(C(C)=O)S(=O)(=O)c2ccccc2)c2ccccc12	-	-	33	-	?
CCOC(=O)COn1c(-n2nc(C)cc2C)nc2ccccc2c1=O	-	-	33	-	-
CCOC(=O)CCn1nc(C)c2c(C)n(-c3ccccc3)nc2c1=O	.	-	.	-	.
O=C(NC1CC2CCCC(C1)N2Cc1ccccc1)C1CCCCC1 (stereo unspecified)	-	-	-	-	-
S=c1[nH]c(-c2ccccc2)cn1/N=C/c1cccc2ccccc12	-	-	33	-	-
COCCCNc1nc2c(c(=O)n(C)c(=O)n2C)n1Cc1cccc(OC)c1	-	-	39.7	-	-
O=C(NCCNC1CCC(c2ccccc2)CC1)c1ccc(F)cc1 (stereo unspecified)	-	-	84.6	-	-
COc1cccc(C(=O)O/N=C(\N)Cc2ccc(Cl)cc2)c1	125	-	-	-	?
COc1ccc(C(CNC(=O)c2oc3ccccc3c2C)N2CCCC2)cc1 (stereo unspecified)	-	-	76	-	-
CC1(C)C(=O)N(CC(=O)Nc2ccc(OC(F)(F)F)cc2)c2ccccc21	.	-	.	-	.
COC(=O)c1c(NC(=O)Cc2coc3cc(C)ccc23)sc2c1CCCC2	.	-	.	-	.
CCC(=O)NC1=C(Cl)C(=O)C(NC(=O)CC)=C(Cl)C1=O	-	-	-	-	42
Fc1ccc(-c2csc(N3CCOCC3)n2)cc1	-	-	-	-	-
Cc1ccc(NC(=O)c2ccc(CSc3nccc(C)n3)cc2)cc1	-	-	31	-	-
Cc1ccc2[nH]c(=O)c(CN(CCCN3CCOCC3)C(=O)Nc3ccc(Cl)cc3)cc2c1	-	-	31	-	-
CO/N=C/NC(=O)NOCc1ccc(Cl)cc1Cl	-	-	-	-	-
Cc1ccc(CN2CCN(Cc3ccc(-n4cccn4)cc3)CC2CCO)cc1 (stereo unspecified)	-	-	-	-	-
CN1CCN(CCCNC(=O)Cn2c(-c3cccs3)cc3cc(Cl)ccc32)CC1	.	-	.	-	.
CCCNC(=O)C(CC)NC(=O)c1ccc(C#N)cc1 (stereo unspecified)	-	-	-	-	-
CCOc1ccccc1N1C(=O)CC(Sc2ncccc2C(=O)O)C1=O (stereo unspecified)	-	-	36	-	-
Cn1ncc2c(N3CCN(c4ccccc4Cl)CC3)ncnc21	.	-	.	-	.
COc1ccc(-n2c(C)c(C(C)=O)c3cc(OC(C)=O)ccc32)cc1	-	-	-	-	-
CN1/C(=C\C(=O)c2cccnc2)C(C)(C)c2ccccc21	-	-	32	-	-
SMILES	D2 PAM-1	D2 PAM-2	D2 antagonist	D2 ag-1	D2 ag-2
C=CCNC(=S)Nc1sc2c(c1C(=O)OCC)CCN(C(=O)OCC)C2	-	39.7	-	-	-
CCOC(=O)N1CC=C2C(C#N)=C(N)C(C#N)(C#N)[C@H](c3cccs3)C2C1 (stereo partly specified)	-	72	-	-	-
COc1ccc(CCNc2c(C)c(C)nc3ncnn23)cc1	-	43	-	-	-
COC(=O)c1ccc(NC(=O)COc2cccc(-n3cnnn3)c2)cc1	-	-	-	-	-
Cc1ccccc1NC(=O)c1ccc(Cn2cc([N+](=O)[O-])cn2)o1	-	-	32	-	-
CN1C(=O)/C(=C/c2cc(C(C)(C)C)c(O)c(C(C)(C)C)c2)NC1=S	52.1	-	-	-	?
COc1cccc(C(=O)NC2CCN(CC(=O)NCc3ccccc3F)CC2)c1	-	-	-	-	-
